Measurements taken from PubChem BioAssay (Tox21).
Results filed as inconclusive are left out. Calls of active or inactive are those of the source. Calls come from the whole dose curve; as a rule, active = well fitted activation curve with a large enough effect in the signal ratio in the repeat runs (not every such curve was filed as active); inconclusive = weak or mixed curves; inactive = flat fitted curve, though single readings scatter; the % refers to the signal ratio.

Assay: qHTS assay to identify small molecule agonists of H2AX (AID 1224845)
Conditions: CHO-K1 phospho-H2AX Ser139 HTRF, 3 h; series mostly up to 154 µM; activation (H2AX phosphorylation): at the top concentration
Outline: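 Wild-type CHO-K1 cells plated overnight, then exposed 3 hr at 37C to compounds at 15 concentrations (0.76% DMSO). Lysed, then HTRF anti-pH2AX(S139)-cryptate/anti-H2AX-d2 detection after 24 hr at room temperature; emissions 665 and 620 nm.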
% is set by controls: 0 for no effect and ±100 for the full control effect; potency is the fitted concentration of half-maximal effect.

Structure (SMILES) | activation (H2AX phosphorylation) | Potency
CN1C(=O)CN=C(c2ccccc2)c2cc([N+](=O)[O-])ccc21 | 0.455% [at 70.9 µM] (inactive) | –
C1CCNCC1 | -1.48% (inactive) | –
O=C(O)CCCOc1ccc(Cl)cc1Cl | – | inactive
COc1ccc2c(c1OC)C(=O)O[C@H]2[C@@H]1c2cc3c(cc2CCN1C)OCO3 | -0.227% [at 70.9 µM] (inactive) | –
CNC(=O)Oc1cccc(N=CN(C)C)c1 | 8.59% (inactive) | –
OCCCl | -3.52% (inactive) | –
O=[N+]([O-])/C=C/c1ccccc1 | – | 20.1 µM (active)
O=S(=O)(c1ccccc1)c1ccccc1 | 0.954% (inactive) | –
Clc1ccc2ccccc2c1 | -2.4% (inactive) | –
O=C(NC(=O)c1cc(F)c(F)cc1Cl)Nc1cc(F)ccc1N1CCC(C(=O)O)CC1 | 0.507% [at 70.9 µM] (inactive) | –
Clc1ccccc1 | 1.08% (inactive) | –
O=C(O)COc1cc(Cl)c(Cl)cc1Cl | – | inactive
SCc1ccccc1 | -3.43% (inactive) | –
CC(C)[C@@H](C(=O)O[C@@H](C#N)c1cccc(Oc2ccccc2)c1)c1ccc(Cl)cc1 | – | inactive
O=C(O)C(O)C(O)C(=O)O (stereo not drawn) | -2.93% (inactive) | –
O=C(O)c1ccc(=O)[nH]c1 | -2.9% [at 70.9 µM] (inactive) | –
Cc1cnc(C2=NC(C)(C(C)C)C(=O)N2)c(C(=O)O)c1 (stereo not drawn) | -2.68% (inactive) | –
CCC[N+](CCC)(CCC)CCC | -0.109% (inactive) | –
CCCCCCCCn1sccc1=O | -4.34% (inactive) | –

Structure (SMILES) | activation (H2AX phosphorylation) | Potency
Cc1nc2ccccc2c(=O)n1-c1ccccc1Cl | – | 27.8 µM (active)
C[N+]1(CCC(C(N)=O)(c2ccccc2)c2ccccc2)CCCCC1 | -0.549% [at 70.9 µM] (inactive) | –
CCCCC(CC)COC(=O)c1c(Br)c(Br)c(Br)c(Br)c1C(=O)OCC(CC)CCCC (stereo not drawn) | 1.35% [at 70.9 µM] (inactive) | –
CC(C)C1(C)N=C(c2ncccc2C(=O)O)NC1=O (stereo not drawn) | -0.568% (inactive) | –
O=S(=O)(Cl)Cl | -1.02% (inactive) | –
Cc1ccccc1 | 0.45% (inactive) | –
CCCC1CCCCN1 (stereo not drawn) | -2.55% [at 70.9 µM] (inactive) | –
CC1(C)[C@H](C(=O)O[C@H](C#N)c2cccc(Oc3ccccc3)c2)[C@@H]1C=C(Br)Br | – | inactive
CCCC[P+](CC)(CCCC)CCCC (tested in a mixture with another compound) | -2.18% (inactive) | –
C[Si](Cn1cncn1)(c1ccc(F)cc1)c1ccc(F)cc1 | 0.51% (inactive) | –
O=C(O)C(F)(F)C(F)(F)C(F)(F)C(F)(F)C(F)(F)C(F)(F)C(F)(F)C(F)(F)F | 0.987% (inactive) | –
CCOP(=O)(O)C(N)=O | -1.26% (inactive) | –
CC(C)(C)NCC(O)c1ccccc1Cl (stereo not drawn) | -2.02% [at 70.9 µM] (inactive) | –
C=CCc1ccccc1O | -1.6% (inactive) | –
O=C(NCNC(=O)NC1C(=O)NC(=O)N1CO)NC1C(=O)NC(=O)N1CO (stereo not drawn) | -1.22% (inactive) | –
Cc1ncc(C[n+]2csc(CCO)c2C)c(N)n1 | -1.7% (inactive) | –
COP(=O)(OC)OC(Br)C(Cl)(Cl)Br (stereo not drawn) | 0.419% (inactive) | –
C=C(C)C(=O)OCCCCOC(=O)C(=C)C | 1.46% (inactive) | –
C=CCc1ccc(OC(=O)Cc2ccccc2)c(OC)c1 | 0.0281% (inactive) | –
